# Test results: paper PMC8384837, “Expanding the binding specificity for RNA recognition by a PUF domain”
# What was measured:
# Experiment in all cases: yeast three-hybrid, YBZ-1, SC-Leu-His + 0.5 mM 3-AT, 4 days
# Conditions in all cases: tags: N-Gal4 AD-HA kept; label: inside an RPR1-promoter hybrid RNA with tandem MS2 sites; ssRNA
# PUM1 PUF domain R2-GWW = PUM1 PUF domain R2-GWW (Homo sapiens, UniProt Q14671 828-1176, N899G;Y900W;Q903W)
# Summary of the method: (§1)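 The interaction score is the log change in how often each variant appears, from input to selection. Frequencies came from PCR-amplified, Illumina-sequenced repeat regions of Pumilio-1 PUF domain libraries grown in strain YBZ-1 (LexA–MS2 coat fusion, HIS3 reporter) alongside matching RNA elements. Input plates were SC-Leu and selection plates were SC-Leu-His + 0.5 mM 3-AT, each for four days, and the log2 calculation used a pseudocount of 1 where a variant was absent.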
# PUM1 PUF domain R2-VYE = PUM1 PUF domain R2-VYE (Homo sapiens, UniProt Q14671 828-1176, N899V;Q903E)
# Summary of the method: as §1
# PUM1 PUF domain R6-VYN = target: T1, PUM1 PUF domain R6-VYN (Homo sapiens, UniProt Q14671 828-1176, N1043V;Q1047N)
# T1 sequence: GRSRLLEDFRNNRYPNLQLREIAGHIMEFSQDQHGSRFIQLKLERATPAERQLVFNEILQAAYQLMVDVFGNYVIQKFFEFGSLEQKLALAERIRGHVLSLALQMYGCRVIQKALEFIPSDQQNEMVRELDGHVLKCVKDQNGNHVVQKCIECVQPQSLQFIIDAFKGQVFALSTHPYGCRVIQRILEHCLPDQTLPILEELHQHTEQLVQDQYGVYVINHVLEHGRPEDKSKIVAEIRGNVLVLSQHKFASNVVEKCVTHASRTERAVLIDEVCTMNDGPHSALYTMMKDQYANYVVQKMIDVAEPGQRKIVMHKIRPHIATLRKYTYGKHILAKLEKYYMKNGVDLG
# Summary of the method: as §1
# PUM1 PUF domain R1-GKR = PUM1 PUF domain R1-GKR (Homo sapiens, UniProt Q14671 828-1176, S863G;R864K;Q867R)
# Summary of the method: as §1
# PUM1 PUF domain R1-KDT = PUM1 PUF domain R1-KDT (Homo sapiens, UniProt Q14671 828-1176, S863K;R864D;Q867T)
# Summary of the method: as §1
# PUM1 PUF domain R1-MRR = PUM1 PUF domain R1-MRR (Homo sapiens, UniProt Q14671 828-1176, S863M;Q867R)
# Summary of the method: as §1
# PUM1 PUF domain R5-GRR = PUM1 PUF domain R5-GRR (Homo sapiens, UniProt Q14671 828-1176, C1007G;Q1011R)
# Summary of the method: as §1
# PUM1 PUF domain R5-PFL = PUM1 PUF domain R5-PFL (Homo sapiens, UniProt Q14671 828-1176, C1007P;R1008F;Q1011L)
# Summary of the method: as §1
# PUM1 PUF domain R5-WHS = PUM1 PUF domain R5-WHS (Homo sapiens, UniProt Q14671 828-1176, C1007W;R1008H;Q1011S)
# Summary of the method: as §1
# PUM1 PUF domain R3-FFV = PUM1 PUF domain R3-FFV (Homo sapiens, UniProt Q14671 828-1176, C935F;R936F;Q939V)
# Summary of the method: as §1
# PUM1 PUF domain R5-TVD = PUM1 PUF domain R5-TVD (Homo sapiens, UniProt Q14671 828-1176, C1007T;R1008V;Q1011D)
# Summary of the method: as §1
# PUM1 PUF domain R4-QWP = PUM1 PUF domain R4-QWP (Homo sapiens, UniProt Q14671 828-1176, N971Q;H972W;Q975P)
# Summary of the method: as §1
# PUM1 PUF domain R4-GRS = PUM1 PUF domain R4-GRS (Homo sapiens, UniProt Q14671 828-1176, N971G;H972R;Q975S)
# Summary of the method: as §1
# PUM1 PUF domain R5-SAC = PUM1 PUF domain R5-SAC (Homo sapiens, UniProt Q14671 828-1176, C1007S;R1008A;Q1011C)
# Summary of the method: as §1
# PUM1 PUF domain R4-GRR = PUM1 PUF domain R4-GRR (Homo sapiens, UniProt Q14671 828-1176, N971G;H972R;Q975R)
# Summary of the method: as §1
# PUM1 PUF domain R4-SFR = PUM1 PUF domain R4-SFR (Homo sapiens, UniProt Q14671 828-1176, N971S;H972F;Q975R)
# Summary of the method: as §1
# PUM1 PUF domain R2-PVM = PUM1 PUF domain R2-PVM (Homo sapiens, UniProt Q14671 828-1176, N899P;Y900V;Q903M)
# Summary of the method: as §1
# PUM1 PUF domain R3-VRD = PUM1 PUF domain R3-VRD (Homo sapiens, UniProt Q14671 828-1176, C935V;Q939D)
# Summary of the method: as §1
# PUM1 PUF domain R8-KYW = PUM1 PUF domain R8-KYW (Homo sapiens, UniProt Q14671 828-1176, N1122K;Q1126W)
# Summary of the method: as §1
# PUM1 PUF domain R1-RIE = PUM1 PUF domain R1-RIE (Homo sapiens, UniProt Q14671 828-1176, S863R;R864I;Q867E)
# Summary of the method: as §1
sequence,measurement,setting,value
GGCUAGAACUAGUGGAUCCCCCGGCGCCCGGCGGCUCGAGCCCGGGUAAGUGUAAAAAGUCUGCAUGCCGCCGGGCGCCAUGCCUGCAGGUCGACUCUAGAAAACAUG,binding signal,PUM1 PUF domain R2-GWW,4.69 log2 enrichment (interaction score)
same,binding signal,PUM1 PUF domain R2-VYE,2.23 log2 enrichment (interaction score)
GGCUAGAACUAGUGGAUCCCCCGGCGCCCGGCGGCUCGAGCCCGGGUAAGUGAAAAUAGUCUGCAUGCCGCCGGGCGCCAUGCCUGCAGGUCGACUCUAGAAAACAUG,binding signal,PUM1 PUF domain R6-VYN,6.4 log2 enrichment (interaction score)
GGCUAGAACUAGUGGAUCCCCCGGCGCCCGGCGGCUCGAGCCCGGGUAAGUGUAAAUCGUCUGCAUGCCGCCGGGCGCCAUGCCUGCAGGUCGACUCUAGAAAACAUG,binding signal,PUM1 PUF domain R1-GKR,3.4 log2 enrichment (interaction score)
same,binding signal,PUM1 PUF domain R1-KDT,0.73 log2 enrichment (interaction score)
same,binding signal,PUM1 PUF domain R1-MRR,2.6 log2 enrichment (interaction score)
GGCUAGAACUAGUGGAUCCCCCGGCGCCCGGCGGCUCGAGCCCGGGUAAGUGUUAAUAGUCUGCAUGCCGCCGGGCGCCAUGCCUGCAGGUCGACUCUAGAAAACAUG,binding signal,PUM1 PUF domain R5-GRR,0.43 log2 enrichment (interaction score)
same,binding signal,PUM1 PUF domain R5-PFL,4.31 log2 enrichment (interaction score)
same,binding signal,PUM1 PUF domain R5-WHS,4.68 log2 enrichment (interaction score)
GGCUAGAACUAGUGGAUCCCCCGGCGCCCGGCGGCUCGAGCCCGGGUAAGUGUAAUUAGUCUGCAUGCCGCCGGGCGCCAUGCCUGCAGGUCGACUCUAGAAAACAUG,binding signal,PUM1 PUF domain R3-FFV,1.62 log2 enrichment (interaction score)
GGCUAGAACUAGUGGAUCCCCCGGCGCCCGGCGGCUCGAGCCCGGGUAAGUGUCAAUAGUCUGCAUGCCGCCGGGCGCCAUGCCUGCAGGUCGACUCUAGAAAACAUG,binding signal,PUM1 PUF domain R5-GRR,5.4 log2 enrichment (interaction score)
same,binding signal,PUM1 PUF domain R5-TVD,3.26 log2 enrichment (interaction score)
GGCUAGAACUAGUGGAUCCCCCGGCGCCCGGCGGCUCGAGCCCGGGUAAGUGUAUAUAGUCUGCAUGCCGCCGGGCGCCAUGCCUGCAGGUCGACUCUAGAAAACAUG,binding signal,PUM1 PUF domain R4-QWP,5.65 log2 enrichment (interaction score)
same,binding signal,PUM1 PUF domain R4-GRS,2.08 log2 enrichment (interaction score)
GGCUAGAACUAGUGGAUCCCCCGGCGCCCGGCGGCUCGAGCCCGGGUAAGUGUAAGUAGUCUGCAUGCCGCCGGGCGCCAUGCCUGCAGGUCGACUCUAGAAAACAUG,binding signal,PUM1 PUF domain R3-FFV,6.72 log2 enrichment (interaction score)
GGCUAGAACUAGUGGAUCCCCCGGCGCCCGGCGGCUCGAGCCCGGGUAAGUGUGAAUAGUCUGCAUGCCGCCGGGCGCCAUGCCUGCAGGUCGACUCUAGAAAACAUG,binding signal,PUM1 PUF domain R5-SAC,3.04 log2 enrichment (interaction score)
GGCUAGAACUAGUGGAUCCCCCGGCGCCCGGCGGCUCGAGCCCGGGUAAGUGUACAUAGUCUGCAUGCCGCCGGGCGCCAUGCCUGCAGGUCGACUCUAGAAAACAUG,binding signal,PUM1 PUF domain R4-GRR,2.98 log2 enrichment (interaction score)
same,binding signal,PUM1 PUF domain R4-SFR,4.24 log2 enrichment (interaction score)
GGCUAGAACUAGUGGAUCCCCCGGCGCCCGGCGGCUCGAGCCCGGGUAAGUGUAAAGAGUCUGCAUGCCGCCGGGCGCCAUGCCUGCAGGUCGACUCUAGAAAACAUG,binding signal,PUM1 PUF domain R2-GWW,0.92 log2 enrichment (interaction score)
same,binding signal,PUM1 PUF domain R2-PVM,2.58 log2 enrichment (interaction score)
GGCUAGAACUAGUGGAUCCCCCGGCGCCCGGCGGCUCGAGCCCGGGUAAGUGUAAAUAGUCUGCAUGCCGCCGGGCGCCAUGCCUGCAGGUCGACUCUAGAAAACAUG,binding signal,PUM1 PUF domain R5-GRR,0.47 log2 enrichment (interaction score)
same,binding signal,PUM1 PUF domain R3-VRD,4.68 log2 enrichment (interaction score)
same,binding signal,PUM1 PUF domain R8-KYW,5.55 log2 enrichment (interaction score)
same,binding signal,PUM1 PUF domain R4-GRS,4.09 log2 enrichment (interaction score)
same,binding signal,PUM1 PUF domain R5-WHS,1.16 log2 enrichment (interaction score)
same,binding signal,PUM1 PUF domain R5-TVD,0.28 log2 enrichment (interaction score)
GGCUAGAACUAGUGGAUCCCCCGGCGCCCGGCGGCUCGAGCCCGGGUAAGUGUAAAUUGUCUGCAUGCCGCCGGGCGCCAUGCCUGCAGGUCGACUCUAGAAAACAUG,binding signal,PUM1 PUF domain R1-GKR,3.4 log2 enrichment (interaction score)
same,binding signal,PUM1 PUF domain R1-KDT,5.43 log2 enrichment (interaction score)
same,binding signal,PUM1 PUF domain R1-MRR,5.53 log2 enrichment (interaction score)
same,binding signal,PUM1 PUF domain R1-RIE,2.99 log2 enrichment (interaction score)
